Test [1] in a line: antimalarial activity against Dd2 strain (AID 2302;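 active means growth inhibition above 50% at the single 2 µM test dose, taken to imply half-maximal potency below 2 µM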;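 further: 0% = DMSO untreated growth and 100% = chloroquine plus artemisinin killed control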). Conditions: P. falciparum Dd2 in RBCs, LDH growth readout, 72 h; at 2 µM; stronger effect = higher value.
Test [2] can be described thus: human hepatoma cell viability loss – ATP luminescence, cytotoxicity control for P. falciparum antimalarial project, primary screen (AID 2303;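 active means inhibition above 50%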;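 further: 0% = DMSO wells and 100% = digitonin-killed cells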). Conditions: HepG2 viability, 24-48 h, at 10 µM, stronger effect = higher value.
Test [3] deals with L-lactate dehydrogenase (Plasmodium falciparum (isolate CDC / Honduras)) (UniProt Q27743). Briefly: PfLDH activity inhibition – cell lysate, 3D7 strain, counter-screen for P. falciparum growth inhibition project (AID 2304).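 Further: 0% = vehicle and 100% = reference inhibitor.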 As to conditions: P. falciparum 3D7 crude extract, LDH APAD/NBT absorbance; at 2 µM; stronger effect = higher value. A general note: A counterscreen serves to expose hits that act by an unwanted route or on another target.
Chain of L-lactate dehydrogenase (Plasmodium falciparum (isolate CDC / Honduras)) (Q27743 whole entry, looked up): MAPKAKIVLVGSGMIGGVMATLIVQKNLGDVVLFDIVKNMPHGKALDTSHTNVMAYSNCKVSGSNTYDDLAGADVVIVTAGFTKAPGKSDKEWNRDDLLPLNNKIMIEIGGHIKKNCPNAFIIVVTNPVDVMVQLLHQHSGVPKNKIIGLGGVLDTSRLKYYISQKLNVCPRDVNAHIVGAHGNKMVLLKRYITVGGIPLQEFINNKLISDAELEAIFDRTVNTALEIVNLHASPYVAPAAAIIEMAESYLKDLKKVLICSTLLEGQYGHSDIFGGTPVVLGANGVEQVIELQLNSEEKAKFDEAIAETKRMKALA

Test [4] can be described thus: inhibition of 3D7 malaria parasite growth – strain 3D7 (AID 2306).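 Further: 0% = DMSO wells and 100% = chloroquine plus artemisinin control wells.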 Conditions: P. falciparum 3D7 erythrocytic growth, LDH absorbance, 72 h; at 2 µM; stronger effect = higher value.
Test [5] deals with Calcium-dependent protein kinase 1 (Plasmodium falciparum (isolate 3D7)) (UniProt P62344). Briefly: PfCDPK1 kinase inhibitors, biochemical, TCAMS library (AID 1159585; cut-off not given, nearly all actives have IC50 up to about 0.98 µM;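 further: inhibitors leave more ATP so luminescence rises with inhibition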). Conditions: recombinant PfCDPK1, Kinase-Glo ATP depletion luminescence. Background: Kinase-Glo reads ATP consumption through a luciferase reaction.
Chain of Calcium-dependent protein kinase 1 (Plasmodium falciparum (isolate 3D7)) (P62344 whole entry, looked up): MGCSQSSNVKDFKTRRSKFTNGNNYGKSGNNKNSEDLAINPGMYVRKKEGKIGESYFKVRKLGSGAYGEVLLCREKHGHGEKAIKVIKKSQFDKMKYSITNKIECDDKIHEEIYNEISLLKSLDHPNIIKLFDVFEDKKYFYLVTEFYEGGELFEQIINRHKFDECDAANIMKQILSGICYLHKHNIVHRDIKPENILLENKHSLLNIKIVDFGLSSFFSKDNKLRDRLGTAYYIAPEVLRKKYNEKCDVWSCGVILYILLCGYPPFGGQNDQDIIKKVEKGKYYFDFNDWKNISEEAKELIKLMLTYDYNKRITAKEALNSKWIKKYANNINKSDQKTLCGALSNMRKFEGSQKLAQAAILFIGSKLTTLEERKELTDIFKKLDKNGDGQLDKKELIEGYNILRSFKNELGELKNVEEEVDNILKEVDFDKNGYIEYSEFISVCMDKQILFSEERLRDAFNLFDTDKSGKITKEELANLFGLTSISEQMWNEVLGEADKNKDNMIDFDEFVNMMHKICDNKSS
Test [6] concerns the target Plasmodium falciparum protein kinase 6 (PK6, PF3D7_1337100) (UniProt Q8IDW1). Briefly: PfPK6 kinase inhibitors, biochemical, TCAMS library (AID 1159586). As to conditions: recombinant PfPK6, Kinase-Glo ATP depletion luminescence.
The target in test [7] is Protein kinase 7 (PK7), Plasmodium falciparum 3D7 (PF3D7_0213400) (UniProt Q7YTF7). Briefly: inhibition of Plasmodium PK7 catalytic activity – biochemical, TCAMS antimalarial set, Kinase-Glo luminescence (AID 1159587). Conditions: recombinant PfPK7, Kinase-Glo ATP depletion luminescence.
Chain of Protein kinase 7 (PK7), Plasmodium falciparum 3D7 (PF3D7_0213400) (Q7YTF7 1-343): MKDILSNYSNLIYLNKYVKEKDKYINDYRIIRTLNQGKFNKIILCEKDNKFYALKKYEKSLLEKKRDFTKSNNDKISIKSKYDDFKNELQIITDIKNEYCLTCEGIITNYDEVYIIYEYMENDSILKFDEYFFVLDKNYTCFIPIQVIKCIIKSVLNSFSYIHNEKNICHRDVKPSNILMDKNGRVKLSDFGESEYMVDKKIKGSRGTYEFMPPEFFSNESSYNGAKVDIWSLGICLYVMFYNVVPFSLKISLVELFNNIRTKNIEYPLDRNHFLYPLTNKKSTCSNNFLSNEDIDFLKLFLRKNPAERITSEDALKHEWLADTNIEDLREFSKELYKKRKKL
For test [8], the target named is Calcium-dependent protein kinase 4 (Plasmodium falciparum (isolate 3D7)) (UniProt Q8IBS5). The experiment in a line: PfCDPK4 kinase inhibitors, biochemical, TCAMS library (AID 1159588; cut-off not given, nearly all actives have IC50 up to about 0.91 µM). As to conditions: recombinant PfCDPK4, Kinase-Glo ATP depletion luminescence.
Chain of Calcium-dependent protein kinase 4 (Plasmodium falciparum (isolate 3D7)) (Q8IBS5 whole entry, looked up): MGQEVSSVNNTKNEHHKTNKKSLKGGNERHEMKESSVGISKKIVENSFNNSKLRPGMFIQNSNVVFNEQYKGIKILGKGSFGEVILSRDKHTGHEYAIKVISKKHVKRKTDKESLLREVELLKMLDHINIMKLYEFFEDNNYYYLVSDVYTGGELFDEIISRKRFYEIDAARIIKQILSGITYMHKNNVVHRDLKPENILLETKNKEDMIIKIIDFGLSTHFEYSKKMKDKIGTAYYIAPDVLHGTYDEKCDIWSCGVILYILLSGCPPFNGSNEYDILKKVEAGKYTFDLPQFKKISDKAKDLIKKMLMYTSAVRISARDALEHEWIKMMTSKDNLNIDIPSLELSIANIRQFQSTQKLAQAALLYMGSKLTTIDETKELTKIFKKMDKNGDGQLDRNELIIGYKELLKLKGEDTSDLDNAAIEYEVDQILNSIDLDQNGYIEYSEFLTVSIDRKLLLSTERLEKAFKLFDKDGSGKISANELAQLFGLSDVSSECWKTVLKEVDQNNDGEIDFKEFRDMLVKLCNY

From PubChem BioAssay come the findings set out here.

Unmarked numbers belong to inactive results. For some of these results: Entries with a potency or affinity are not part of this list. Active and inactive are the calls of the source. Unless noted, how the calls were made is not given here.

Chain of Plasmodium falciparum protein kinase 6 (PK6, PF3D7_1337100) (Q8IDW1 1-305): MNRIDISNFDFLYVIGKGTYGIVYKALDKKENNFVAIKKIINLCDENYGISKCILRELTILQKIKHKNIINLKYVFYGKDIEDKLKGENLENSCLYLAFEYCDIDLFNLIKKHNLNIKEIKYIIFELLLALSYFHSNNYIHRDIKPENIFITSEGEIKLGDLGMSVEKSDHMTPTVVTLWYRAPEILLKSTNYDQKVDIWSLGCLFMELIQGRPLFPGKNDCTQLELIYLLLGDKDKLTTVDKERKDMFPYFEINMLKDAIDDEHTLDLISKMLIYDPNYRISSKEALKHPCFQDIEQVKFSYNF

Regarding `O=c1c2ccccc2[nH]c2nc3ccccc3c(Nc3ccccc3)c12`, the growth inhibition is 97% (active) in test [1] and 98% (active) in test [4]. Also, the inhibition (commonly the relative decrease from the control value, in per cent) in test [2] is 8%; in test [3], 6%. Moreover, the result in test [5], in test [6], in test [7] and in test [8] was inactive.
Turning to `O=C(Nc1cccc(CN2CCCN(Cc3cccc(Cl)c3)CC2)c1)c1ccc(Br)cc1`, the growth inhibition in test [1] is 16%; in test [4] it was 92% (active). Also, the results for the inhibition in test [2] and in test [3] were 38% and 1%, respectively. For the same compound, the outcome in test [5], in test [6], in test [7] and in test [8] was inactive.
For `Cc1ccc2nc(-c3cc(-c4cccc(C#N)c4)cnc3N)[nH]c2c1`, the growth inhibition in test [1] is 99% (active); in test [4] it was 100% (active). The inhibition is 40% in test [2] and 1% in test [3]. For the same compound, the outcome in test [5], in test [6], in test [7] and in test [8] was inactive.
As for `COc1cccc(NC(=O)c2ccc(NCCCN3CCC(C)CC3)c([N+](=O)[O-])c2)c1`, the growth inhibition is 46% in test [1] and 100% (active) in test [4]. Besides, the figures for the inhibition in test [2] and in test [3] were 9% and -6%, respectively. Further, the outcome in test [5], in test [6], in test [7] and in test [8] was inactive.
With `CNCCCNc1ccnc2cc(Cl)ccc12`, the results for the growth inhibition in test [1] and in test [4] were 25% and 101% (active), respectively. Besides, the inhibition in test [2] was 11%; in test [3], -1%. In addition, the result in test [5], in test [6], in test [7] and in test [8] was inactive.
Consider `Cc1ccc2cc(NC(=O)CCCCCCCON3C(N)=NC(N)=NC34CCCCC4)ccc2n1`, for which the results for the growth inhibition in test [1] and in test [4] were 86% (active) and 98% (active), respectively. Moreover, the inhibition was 6% in test [2] and 3% in test [3]. The result in test [5], in test [6], in test [7] and in test [8] was inactive.
Consider `FC(F)(F)c1ccc2nc(-c3cccc(-c4cccc(CNCCN5CCNCC5)c4)c3)[nH]c2c1`, for which the growth inhibition is 18% in test [1] and 92% (active) in test [4]. Also, the figures for the inhibition in test [2] and in test [3] were 29% and 4%, respectively. For the same compound, the result in test [5], in test [6], in test [7] and in test [8] was inactive.
Turning to `COc1cc(CNc2ncc(-c3ccsc3)c(-c3nccs3)n2)cc(OC)c1`, the growth inhibition is 82% (active) in test [1] and 86% (active) in test [4]. Also, the inhibition in test [2] was 3%; in test [3], -3%. Moreover, the outcome in test [5], in test [6], in test [7] and in test [8] was inactive.
Regarding `CCCC(C)Nc1nc(C)cc(N[C@@H](Cc2ccccc2)C(=O)NCc2ccc(C)cc2)n1` (stereo not given in full), the growth inhibition in test [1] was 93% (active); in test [4], 101% (active). The inhibition in test [2] is 22%; in test [3] it was 5%. Besides, the outcome in test [5], in test [6], in test [7] and in test [8] was inactive.
With `Oc1c(C(Nc2nc3ccccc3s2)c2ccccc2)ccc2cccnc12` (stereo not given), the growth inhibition in test [1] is 83% (active); in test [4], 95% (active). The inhibition in test [2] is 45%; in test [3] it was -4%. Moreover, the result in test [5], in test [6], in test [7] and in test [8] was inactive.
Take `Cc1cccc(CNc2nc(C)cc(N[C@@H](Cc3ccccc3)C(=O)NCCc3ccccc3)n2)c1`: the growth inhibition is 85% (active) in test [1] and 99% (active) in test [4]. For the same compound, the inhibition in test [2] was 24%; in test [3] it was 2%. Moreover, the result in test [5], in test [6], in test [7] and in test [8] was inactive.
In the case of `N#Cc1ccc2c(c1)CN(CCC1CCC(NC(=O)c3cc4ccccc4cc3N)CC1)CC2` (stereo not given), the values for the growth inhibition in test [1] and in test [4] were 52% (active) and 80% (active), respectively. For the same compound, the results for the inhibition in test [2] and in test [3] were 5% and -8%, respectively. In addition, the outcome in test [5], in test [6], in test [7] and in test [8] was inactive.
Regarding `CCCCOc1ccc(-c2nc3ccccc3[nH]2)cc1`, the growth inhibition is 82% (active) in test [1] and 86% (active) in test [4]. The inhibition is 21% in test [2] and -1% in test [3]. Moreover, the outcome in test [5], in test [6], in test [7] and in test [8] was inactive.
In the case of `CC(=O)c1ccc(Nc2c(C(N)=O)cnc3cc(-c4c(C)noc4C)ccc23)cc1`, the growth inhibition was 44% in test [1] and 99% (active) in test [4]. The inhibition in test [2] was -3%; in test [3], 3%. In addition, the result in test [5], in test [6], in test [7] and in test [8] was inactive.
As to `Cc1cccc2[nH]c(-c3ccc(-c4ccc(CNCCCN5CCCC5=O)cc4)s3)nc12`, the growth inhibition was 43% in test [1] and 101% (active) in test [4]. Moreover, the inhibition was 17% in test [2] and 2% in test [3]. Moreover, the result in test [5], in test [6], in test [7] and in test [8] was inactive.
In the case of `Cn1cc(C(=O)Nc2cccc(-c3cccc(-c4nc5ccccc5[nH]4)c3)c2)n(C)c1=O`, the growth inhibition in test [1] is 60% (active); in test [4] it was 99% (active). Further, the inhibition in test [2] was 0%; in test [3] it was -6%. Moreover, the result in test [5], in test [6], in test [7] and in test [8] was inactive.
For the compound `COc1cc2c(cc1N(C(C)C)S(=O)(=O)c1sc3ccc(Cl)cc3c1C)CCNCC2`, the growth inhibition is 70% (active) in test [1] and 91% (active) in test [4]. Besides, the inhibition in test [2] is 98% (active); in test [3], -3%. In addition, the outcome in test [5], in test [6], in test [7] and in test [8] was inactive.
Take `CC1(C)N=C(N)N=C(N)N1OCC=Cc1ccccc1`: the figures for the growth inhibition in test [1] and in test [4] were 96% (active) and 94% (active), respectively. For the same compound, the inhibition in test [2] is 62% (active); in test [3] it was -3%. For the same compound, the result in test [5], in test [6], in test [7] and in test [8] was inactive.
For `Cc1cc(=O)[nH]c(-n2nc(C)cc2NC(=O)C(c2ccccc2)c2ccccc2)n1`, the growth inhibition in test [1] is 77% (active); in test [4], 96% (active). The inhibition in test [2] was 31%; in test [3], -1%. Moreover, the outcome in test [5], in test [6], in test [7] and in test [8] was inactive.
For the compound `CCCN1CCC2(CC1)NC(C(=O)NCCC(C)C)Cc1c2[nH]c2cc(Cl)ccc12` (stereo not given), the values for the growth inhibition in test [1] and in test [4] were 0% and 86% (active), respectively. Moreover, the inhibition in test [2] was 13%; in test [3] it was -3%. Besides, the outcome in test [5], in test [6], in test [7] and in test [8] was inactive.
